Results published in PubChem BioAssay (NCI).
Values joined by “and” are separate entries in the source; they are usually repeats but may differ in a detail not shown here. Equal values may be shown once. The panel holds about 83,000 compounds, 20% with a hit somewhere; the sample as a whole holds those more often.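 Treatment: one concentration, 48 hours, 96-well format. Scoring: percent growth, with anything below 10 considered active.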 Active and inactive are the calls of the source.

Tests used:
Test in all cases: NCI-60 one-dose screen, 48 h (100 = growth as untreated, 0 = no growth, -100 = all killed)
[1] = tested on: NCI-H23 lung
[2] = tested on: NCI-H226 lung
[3] = tested on: NCI-H322M lung
[4] = tested on: HOP-62 NSCLC
[5] = tested on: NCI-H460 lung
[6] = tested on: HOP-92 NSCLC
[7] = tested on: NCI-H522 lung
[8] = tested on: A549/ATCC NSCLC
[9] = tested on: 786-0 renal
[10] = tested on: COLO 205 colon
[11] = tested on: DU-145 prostate
[12] = tested on: K-562 leukemia
[13] = tested on: MALME-3M melanoma
[14] = tested on: MDA-MB-231 breast
[15] = tested on: RXF 393 renal
[16] = tested on: SF-268 CNS
[17] = tested on: SF-295 CNS
[18] = tested on: SF-539 CNS
[19] = tested on: UACC-257 melanoma
[20] = tested on: M14 melanoma

## COc1ccc(-c2cscc2N)cc1
[1]; 10 µM
  growth: 79.4% (inactive)
[1]; 100 µM
  growth: 74.2% (inactive)
[2]; 10 µM
  growth: 106% (inactive)
[2]; 100 µM
  growth: 86.6% (inactive)
[3]; 10 µM
  growth: 95.6% (inactive)
[3]; 100 µM
  growth: 73.9% (inactive)
[4]; 10 µM
  growth: 55.8% (inactive)
[4]; 100 µM
  growth: 57.6% (inactive)
[5]; 10 µM
  growth: 83.5% (inactive)
[5]; 100 µM
  growth: 33.8% (inactive)
[6]; 10 µM unless noted
  growth: 68.7% [100 µM] (inactive)
[7]; 10 µM unless noted
  growth: 34.8% [100 µM] (inactive)
[8]; 10 µM
  growth: 76.7% (inactive)
[8]; 100 µM
  growth: 46.1% (inactive)
[9]; 10 µM
  growth: 98.6% (inactive)
[9]; 100 µM
  growth: 37.1% (inactive)
[10]; 10 µM
  growth: 78% (inactive)
[10]; 100 µM
  growth: -68.1% (active)
[11]; 10 µM
  growth: 83.3% (inactive)
[11]; 100 µM
  growth: 69.8% (inactive)
[12]; 10 µM
  growth: 54.4% (inactive)
[12]; 100 µM
  growth: 22.9% (inactive)
[13]; 10 µM
  growth: 138% (inactive)
[13]; 100 µM
  growth: 66.9% (inactive)
[14]; 10 µM
  growth: 55.3% (inactive)
[14]; 100 µM
  growth: 50.8% (inactive)
[15]; 10 µM
  growth: 106% (inactive)
[15]; 100 µM
  growth: 89.5% (inactive)
[16]; 10 µM
  growth: 91% (inactive)
[16]; 100 µM
  growth: 41.3% (inactive)
[17]; 10 µM
  growth: 54.1% (inactive)
[17]; 100 µM
  growth: 40.9% (inactive)
[18]; 10 µM
  growth: 78.7% (inactive)
[18]; 100 µM
  growth: 44.3% (inactive)
[19]; 10 µM unless noted
  growth: 41.2% [100 µM] (inactive)
[20]; 10 µM
  growth: 76.1% (inactive)
[20]; 100 µM
  growth: 43.4% (inactive)

## CN1c2ccccc2C(C)(C)C12C=Cc1cc(O)ccc1O2 (configuration not stated)
[1]; 10 µM unless noted
  growth: 52.3% (inactive)
[2]; 10 µM unless noted
  growth: 89% (inactive)
[3]; 10 µM unless noted
  growth: 109% (inactive)
[4]; 10 µM unless noted
  growth: 82.8% (inactive)
[5]; 10 µM unless noted
  growth: 67.9% (inactive)
[6]; 10 µM unless noted
  growth: -6.47% (active)
[7]; 10 µM unless noted
  growth: -15.6% (active)
[8]; 10 µM unless noted
  growth: 75.2% (inactive)
[9]; 10 µM unless noted
  growth: 87.1% (inactive)
[10]; 10 µM unless noted
  growth: 78.2% (inactive)
[11]; 10 µM unless noted
  growth: 52.1% (inactive)
[12]; 10 µM unless noted
  growth: 12% (inactive)
[13]; 10 µM unless noted
  growth: 69.1% (inactive)
[14]; 10 µM unless noted
  growth: 60.9% (inactive)
[15]; 10 µM unless noted
  growth: 57.1% (inactive)
[16]; 10 µM unless noted
  growth: 15.4% (inactive)
[17]; 10 µM unless noted
  growth: 55.9% (inactive)
[18]; 10 µM unless noted
  growth: 25.8% (inactive)
[19]; 10 µM unless noted
  growth: 56.7% (inactive)
[20]; 10 µM unless noted
  growth: 17.9% (inactive)

## O=C(O)c1c(Cl)c(Cl)c(Cl)c(Cl)c1-c1c2cc(I)c(=O)c(I)c-2oc2c(I)c(O)c(I)cc12
[1]; 10 µM
  growth: 103% (inactive) and 91.8% (inactive) and 101% (inactive)
[1]; 100 µM
  growth: -60% (active)
[2]; 10 µM
  growth: 113% (inactive) and 99.1% (inactive) and 94.4% (inactive)
[2]; 100 µM
  growth: 25.9% (inactive)
[3]; 10 µM
  growth: 108% (inactive) and 109% (inactive) and 78.1% (inactive)
[3]; 100 µM
  growth: 36.3% (inactive)
[4]; 10 µM
  growth: 108% (inactive) and 104% (inactive) and 125% (inactive)
[4]; 100 µM
  growth: -66.5% (active)
[5]; 10 µM
  growth: 102% (inactive) and 115% (inactive) and 98.1% (inactive)
[5]; 100 µM
  growth: 98.8% (inactive)
[6]; 10 µM
  growth: 125% (inactive) and 43.3% (inactive) and -9.83% (active)
[6]; 100 µM
  growth: -22.3% (active)
[7]; 10 µM
  growth: 107% (inactive) and 97.2% (inactive) and 57% (inactive)
[7]; 100 µM
  growth: -61% (active)
[8]; 10 µM
  growth: 103% (inactive) and 106% (inactive) and 96.4% (inactive)
[8]; 100 µM
  growth: 25.2% (inactive)
[9]; 10 µM
  growth: 109% (inactive) and 115% (inactive) and 112% (inactive)
[9]; 100 µM
  growth: 8.48% (active)
[10]; 10 µM
  growth: 121% (inactive) and 108% (inactive) and 119% (inactive)
[10]; 100 µM
  growth: -59.9% (active)
[11]; 10 µM
  growth: 93.5% (inactive) and 95.2% (inactive) and 112% (inactive)
[11]; 100 µM
  growth: 59% (inactive)
[12]; 10 µM
  growth: 112% (inactive) and 113% (inactive) and 92.3% (inactive)
[12]; 100 µM
  growth: -33.1% (active)
[13]; 10 µM
  growth: 110% (inactive) and 56.4% (inactive)
[13]; 100 µM
  growth: -11.9% (active)
[14]; 10 µM
  growth: 94.7% (inactive) and 102% (inactive) and 104% (inactive)
[14]; 100 µM
  growth: -39.7% (active)
[15]; 10 µM
  growth: 92.5% (inactive) and 90.9% (inactive) and 57.7% (inactive)
[15]; 100 µM
  growth: -78.9% (active)
[16]; 10 µM
  growth: 88.2% (inactive) and 78.4% (inactive) and 96.9% (inactive)
[16]; 100 µM
  growth: 19.8% (inactive)
[17]; 10 µM
  growth: 100% (inactive) and 98.8% (inactive) and 96.3% (inactive)
[17]; 100 µM
  growth: 15.3% (inactive)
[18]; 10 µM
  growth: 95.4% (inactive) and 96.5% (inactive) and 77.9% (inactive)
[18]; 100 µM
  growth: -67.5% (active)
[19]; 10 µM
  growth: 115% (inactive) and 117% (inactive) and 90.6% (inactive)
[19]; 100 µM
  growth: 22.9% (inactive)
[20]; 10 µM
  growth: 104% (inactive) and 95.6% (inactive) and 119% (inactive)
[20]; 100 µM
  growth: 69.7% (inactive)

## O=C(Nc1cccc(Br)c1)Oc1ccc(Cl)c2cccnc12
[1]; 10 µM unless noted
  growth: -8.8% [100 µM] (active)
[2]; 10 µM unless noted
  growth: 14.5% [100 µM] (inactive)
[3]; 10 µM unless noted
  growth: 82.3% [100 µM] (inactive)
[4]; 10 µM unless noted
  growth: 31% [100 µM] (inactive)
[5]; 10 µM unless noted
  growth: 12.2% [100 µM] (inactive)
[6]; 10 µM unless noted
  growth: 40.7% [100 µM] (inactive)
[7]; 10 µM unless noted
  growth: -56.5% [100 µM] (active)
[8]; 10 µM unless noted
  growth: 23.6% [100 µM] (inactive)
[9]; 10 µM unless noted
  growth: 89.3% [100 µM] (inactive)
[10]; 10 µM unless noted
  growth: 55.8% [100 µM] (inactive)
[11]; 10 µM unless noted
  growth: 42.2% [100 µM] (inactive)
[12]; 10 µM unless noted
  growth: 10.4% [100 µM] (inactive)
[13]; 10 µM unless noted
  growth: 27% [100 µM] (inactive)
[14]; 10 µM unless noted
  growth: 20.1% [100 µM] (inactive)
[15]; 10 µM unless noted
  growth: 51.6% [100 µM] (inactive)
[16]; 10 µM unless noted
  growth: 16.4% [100 µM] (inactive)
[17]; 10 µM unless noted
  growth: 12.1% [100 µM] (inactive)
[18]; 10 µM unless noted
  growth: 9.36% [100 µM] (active)
[19]; 10 µM unless noted
  growth: 7.32% [100 µM] (active)
[20]; 10 µM unless noted
  growth: 8.2% [100 µM] (active)

## CCC1OC(OC)C=CC1=O (configuration not stated)
[1]; 10 µM unless noted
  growth: 106% (inactive)
[2]; 10 µM unless noted
  growth: 103% (inactive)
[3]; 10 µM unless noted
  growth: 108% (inactive)
[4]; 10 µM unless noted
  growth: 98.2% (inactive)
[5]; 10 µM unless noted
  growth: 108% (inactive)
[6]; 10 µM unless noted
  growth: 90.1% (inactive)
[7]; 10 µM unless noted
  growth: 95.5% (inactive)
[8]; 10 µM unless noted
  growth: 102% (inactive)
[9]; 10 µM unless noted
  growth: 99.9% (inactive)
[10]; 10 µM unless noted
  growth: 103% (inactive)
[11]; 10 µM unless noted
  growth: 107% (inactive)
[12]; 10 µM unless noted
  growth: 87.2% (inactive)
[13]; 10 µM unless noted
  growth: 99.9% (inactive)
[14]; 10 µM unless noted
  growth: 106% (inactive)
[15]; 10 µM unless noted
  growth: 113% (inactive)
[16]; 10 µM unless noted
  growth: 108% (inactive)
[17]; 10 µM unless noted
  growth: 98.1% (inactive)
[18]; 10 µM unless noted
  growth: 101% (inactive)
[19]; 10 µM unless noted
  growth: 117% (inactive)
[20]; 10 µM unless noted
  growth: 104% (inactive)
